A selection: hits, their analogues and other compounds. The true share with any hit is near 2.6%.
OvCa metastasis = Primary qHTS assay for Inhibitors of ovarian cancer metastasis using an organotypic tumor microenvironment (TME) model. 0.1% of 46,000 active. SKOV3ip1-GFP adhesion/invasion on 3D omental model, fluorescence. AID 1963576, 2024. Potency, µM (titrated, usually from 45.8 µM), for the others: top-dose activity change, negative = inhibition, most hits filed as inhibitors;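 note: plate controls were DMSO wells for no effect and tomatine positive control wells for full effect; nearly all actives have a fitted effect of over 65% in size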
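qHTS, 4-pt dose (0.36-46 umol/L); SKOV3ip1-GFP, 1,200 cells/well, no FBS; primary omental fibroblast/mesothelial co-culture 48 h pre-grown; 2 h RT + 16 h 37 C; PBS wash, 4% PFA; GFP count 488/509 nm.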
mTORC1 inh = Acumen qHTS Assay for Inhibitors of the mTORC1 Signaling Pathway in MEF (Tsc2-/-, p53-/-) Cells: Sytravon; 0.78% of 44,000 active; Tsc2-/- p53-/- MEF, phospho-rpS6 immunofluorescence/PI, 24 h; Potency, µM (titrated, usually from 38.3 µM), for inactives: top-dose activity change, negative = inhibition, actives largely listed as inhibitors;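 note: plate controls were DMSO for no effect and rapamycin for full effect; nearly all actives have a fitted effect of over 50% in size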
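Compounds act on Tsc2-/-, p53-/- fibroblasts carrying an empty vector for 24 h before fixation and dual staining for phospho-S6 and DNA (propidium iodide). Values are percentages of cells above a rapamycin-defined pS6/PI threshold.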
S16 F2sN tox = Cell viability qHTS assay in S16 Pmp22-F2sN cells; 0.48% of 43,000 active; Potency, µM (series often up to 57.5 µM), for inactives: at the highest dose activity change, negative = cytotoxicity, hits mostly cytotoxic; S16 Pmp22-F2sN Schwann cells viability, CellTiter-Glo, 24 h; note: % is set by controls: 0 for no effect and ±100 for the full control effect; nearly all actives have a fitted effect of over 65% in size
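S16 Schwann cells carrying the Pmp22-F2sN reporter, seeded in 1536-well format, were exposed to library compounds for 24 h at 37C. Viability was read as CellTiter-Glo luminescence after 15 min at room temperature.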
GALC G270D up = A Novel Cell-Based Assay to Identify Small Molecules for B -Galactocerebrosidase. 145M-Twi-hGALC-G270D cells (Twitcher mouse brain line with human GALC G270D), HMU-beta-Gal fluorescence, 48 h. AID 1159614, 2016. 0.1% of 45,000 active. Potency, µM (titrated, usually from 57.5 µM), actives largely listed as activators; note: 0% is about no effect; nearly all actives have a fitted effect of over 65% in size
Target sequence (P54803 whole entry G286D): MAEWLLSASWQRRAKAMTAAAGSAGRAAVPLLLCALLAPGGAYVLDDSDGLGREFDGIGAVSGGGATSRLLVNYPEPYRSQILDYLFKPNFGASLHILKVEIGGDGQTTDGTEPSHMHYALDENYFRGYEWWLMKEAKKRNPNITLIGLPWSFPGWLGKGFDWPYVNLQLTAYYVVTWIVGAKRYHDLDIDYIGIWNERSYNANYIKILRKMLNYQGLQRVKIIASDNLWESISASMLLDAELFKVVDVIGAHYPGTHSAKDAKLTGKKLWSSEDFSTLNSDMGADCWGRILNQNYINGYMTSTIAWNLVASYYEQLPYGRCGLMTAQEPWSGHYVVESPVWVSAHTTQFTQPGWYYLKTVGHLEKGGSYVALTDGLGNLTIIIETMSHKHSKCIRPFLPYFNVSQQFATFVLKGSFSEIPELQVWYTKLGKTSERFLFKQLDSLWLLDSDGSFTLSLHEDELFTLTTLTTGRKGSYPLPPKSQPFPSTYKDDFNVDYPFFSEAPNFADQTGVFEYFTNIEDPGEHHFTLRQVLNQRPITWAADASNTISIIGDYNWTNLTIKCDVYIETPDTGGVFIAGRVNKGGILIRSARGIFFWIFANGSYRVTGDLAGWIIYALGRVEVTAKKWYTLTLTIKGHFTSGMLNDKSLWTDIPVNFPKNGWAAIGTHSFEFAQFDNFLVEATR
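Live 145M-Twi cells (Twitcher mouse brain-derived, GALC-null) stably expressing human GALC-G270D, with a wild-type GALC line, were compound-treated. Residual GALC activity was then read as fluorescence from 0.1 mM final HMU-β-gal at pH 5.2; higher signal means activation.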
PMP22 txn = Cell-based coincidence reporter assay to measure PMP22 gene transcription in S16 Pmp22-F2sN cells - Primary screen; S16 Pmp22-F2sN Schwann cells (luciferase reporters placed in the Pmp22 gene), FLuc/NLuc coincidence luminescence, 24 h; Potency, µM (titrated, usually from 57.5 µM), for inactives: at the top dose activity change, negative = inhibition, most hits filed as inhibitors; 2% of 43,000 active; active = clear falling dose curves in both reporters; inconclusive = both reporters move, but less clearly or upward; inactive = either reporter flat; the % is the NLuc reporter signal; note: % is set by controls: 0 for no effect and ±100 for the full control effect
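Rat S16 Pmp22-F2sN cells, 500-1,000/well in phenol red-free DMEM + 10% FBS, compound-treated 24 h (37C, 5% CO2). Luminescence: FLuc read, Stop&Glo added, NLuc read.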
An asterisk follows results filed as active; i = inactive; ? = inconclusive; . = no result shown; [ ] = dose if it differs, or a comment. Unless noted, calls come from the whole dose curve; as a rule, active = well fitted curve in the direction sought with a large enough effect; inconclusive = small, poorly fitted or top-dose-only effect, or another doubt; inactive = no such curve, though single readings can be large; an effect the other way counts as inactive or inconclusive. Potency is the fitted concentration of half-maximal effect.

SMILES	OvCa metastasis	mTORC1 inh	S16 F2sN tox	GALC G270D up	PMP22 txn
C[C@@H](Oc1ccc2[nH]nc(C=Cc3cnn(CCO)c3)c2c1)c1c(Cl)cncc1Cl	3%	.	.	.	.
CCOC(=O)N1CCN(Cc2nc3cc(NC(=O)c4ccc(OC)cc4)ccc3n2C(C)C)CC1	-17%	?	-19%	i	?
COc1cccc(C(=O)CC2(O)C(=O)N(Cc3ccccc3)c3ccccc32)c1 (centres undefined)	-20%	15µM*	?	i	?
C=C[C@@H]1CN2CCC1C[C@H]2[C@H](O)c1ccnc2ccc(OC)cc12 (some centres undefined)	-12%	.	.	.	.
CC(C)n1cnc2c(NCCCCCCNC(=O)OC(C)(C)C)nc(NCCO)nc21	-2%	.	.	.	.
COc1ccc(CCNC(=O)C(C)n2nc(C)c3sc4ccccc4c3c2=O)c(OC)c1 (centres undefined)	i	2.9µM*	0%	i	-10%
COc1cccc([C@@H](C)NCCCc2ccccc2Cl)c1	-14%	.	.	.	.
COC(=O)CN1C(=O)C(C)(C)c2cc(S(=O)(=O)Nc3ccc(Br)cc3F)ccc21	-13%	13µM*	5%	i	30%
CC(=O)N1CCCc2cc(S(=O)(=O)N3CCCC(C(=O)NCc4ccccc4Cl)C3)ccc21 (centres undefined)	0%	6%	-26%	i	?
O=C1CC(c2ccccc2)Cc2[nH]c(=O)c(-c3nc(-c4ccc(Cl)cc4)cs3)cc21 (centres undefined)	-27%	5.8µM*	?	i	0.75µM*
CCc1ccccc1-n1c(N)c(C(=O)OC)c2nc3ccccc3nc21	-2%	0%	-8%	25µM*	-25%
COc1cc2nccc(Oc3ccc(NC(=O)C4(C(=O)Nc5ccc(F)cc5)CC4)cc3)c2cc1OC	-6%	.	.	.	.
COc1cc(C2NC(=O)c3c(sc4c3CCN(C)C4)N2)cc(Br)c1OC(=O)c1ccc(C)cc1 (centres undefined)	-2%	-6%	2%	22µM*	?
CSc1ncc(Cl)c(C(=O)Nc2nc3ccc(F)cc3s2)n1	12%	4%	?	i	-11%
COc1ccccc1NC(=O)c1oc2ccccc2c1NC(=O)c1c(F)cccc1F	-8%	2%	-25%	i	-24%
CCN(CC)c1ccc(C(=O)NCc2ccc3c(c2)CCN3C(=O)c2ccc(F)cc2)cc1	0%	-7%	?	i	7.3µM*
COc1cccc(C2CC(=O)Nc3cc4c(cc32)OCCO4)c1OC (centres undefined)	-10%	15µM*	-33%	i	0%
Cc1cc(Br)ccc1NC(=O)C1CCCN(S(=O)(=O)c2cccc3nonc23)C1 (centres undefined)	i	-16%	13%	i	?
CCOC(=O)c1ccc(N2C(=O)c3n[nH]c(-c4ccco4)c3C2c2ccc(O)c(OCC)c2)cc1 (centres undefined)	-2%	?	?	i	?
CCc1c(C)sc2c1CCN(Cc1ccccc1F)C2c1ccccc1 (centres undefined)	-7%	9%	8.9µM*	i	3.4µM*
CCCN1C(=O)C(O)(CC(=O)c2ccc(CC)cc2)c2ccccc21 (centres undefined)	9%	15µM*	-25%	i	6%
O=C(NCC1CCN(Cc2cccc(Cl)c2)CC1)Nc1ccc(F)c(Cl)c1	20µM*	18µM*	?	i	-33%
O=C1NC(=O)C(=Cc2ccc3nccnc3c2)S1	-13%[23.2 µM]	.	.	.	.
N#Cc1ccc(C(=O)NCc2ccc3c(c2)CCN3C(=O)c2ccc(F)cc2)cc1	i	-2%	-7%	i	-28%
COc1ccc(S(=O)(=O)NCC(c2ccco2)S(=O)(=O)c2cccs2)cc1OC (centres undefined)	6%	-2%	20µM*	i	?
SMILES	OvCa metastasis	mTORC1 inh	S16 F2sN tox	GALC G270D up	PMP22 txn
CCOC(=O)c1c(NC(=O)c2ccc(S(=O)(=O)N(C)C)cc2)sc2c1CCN(C)C2	?	?	-7%	i	?
CC(=O)NCCC(=O)N[C@@H](CCC(N)=O)C(=O)N[C@@H](CO)C(=O)N[C@@H](CCC(N)=O)C(=O)N[C@@H](CCC(N)=O)C(=O)N[C@H](C(=O)N[C@@H](Cc1ccccc1)C(=O)N[C@]1(C)CCCCCCC=CCCC[C@@](C)(C(=O)N[C@@H](CCC(N)=O)C(=O)N[C@@H](CC(N)=O)C(N)=O)NC(=O)[C@H](CC(C)C)NC(=O)[C@H](CC(C)C)NC(=O)[C@@H](CCCNC(=N)N)NC(=O)[C@H](Cc2c[nH]c3ccccc23)NC(=O)[C@H](CC(C)C)NC(=O)[C@H](CC(N)=O)NC1=O)[C@H](C)O	-5%	.	.	.	.
CCCN(CCC)CC(O)Cn1cc(/C=C/C(=O)c2ccc(OC)cc2)c2ccccc21 (centres undefined)	?	15µM*	?	28µM*	?
CN1C(=O)c2ccccc2Sc2ccc(NC(=O)c3ccc(C(F)(F)F)cc3)cc21	-9%	0%	-11%	i	11µM*
Cc1ccc2[nH]c(=O)c3cc(C(=O)NCCCN4CCC(C)CC4)sc3c2c1	?	3.3µM*	?	i	?
COc1ccc(CCNC(=O)CCCn2nc(C)c3sc4ccccc4c3c2=O)cc1OC	-1%	18µM*	-10%	i	-32%
CNC(=O)c1cc(Oc2ccc(NC(=O)Nc3ccc(Cl)c(C(F)(F)F)c3)c(F)c2)ccn1	-26%	.	.	.	.
Cc1ccc(-n2[nH]c(C)c(N=Nc3cccc(-c4cccc(C(=O)O)c4)c3O)c2=O)cc1C	-8%	.	.	i	.
CC1=Nc2cc(C(=O)NC3CCC(C)CC3)ccc2Sc2c(C)ccc(C)c21 (centres undefined)	8%	-11%	4%	i	-116%
CCOC(=O)c1ccc(N2C(=O)c3n[nH]c(C)c3C2c2ccc(CC)cc2)cc1 (centres undefined)	i	7%	25%	i	0%
O=C(CCCn1ccc2cc(S(=O)(=O)N3CCCC3)ccc21)NCc1ccc(Cl)cc1	-24%	7.4µM*	?	i	?
Cc1noc(/C=C/N(C)C)c1S(=O)(=O)N1CCCC(C(=O)Nc2ccc(F)cc2F)C1 (centres undefined)	-6%	18µM*	2%	i	-40%
N=C1SC(=Cc2ccc(-c3ccc4c(c3)C(=O)NC4=O)o2)C(=O)N1c1ccc(Br)cc1	-17%	.	.	.	.
Cc1cccc(CS(=O)(=O)c2ncc(Cl)c(C(=O)NCc3ccccc3)n2)c1	-12%	18µM*	20µM*	i	?
CCCCCCOC(=O)NC(=N)c1ccc(NCc2nc3cc(C(=O)N(CCC(=O)OCC)c4ccccn4)ccc3n2C)cc1	.	.	.	i	.
